Source: PubChem BioAssay
RXFP1 ag: qHTS Assay for Agonists of the Relaxin Receptor RXFP1; Relaxin receptor 1 (Homo sapiens), Q9HBX9; HEK293T-RXFP1 cAMP TR-FRET, 30 min; response scale: percent of porcine relaxin response, buffer zero; Potency, µM (highest dose often 57.5 µM), usual class: activators; 0.3% of 370,000 active; AID 2676, 2010; note: nearly all actives have a fitted effect of over 60% in size
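HEK293 cells stably expressing RXFP1, treated 30 min at 37C with compounds plus PDE4 inhibitor Ro 20174; cAMP measured by HTRF TR-FRET. Normalized to buffer and 29 nM porcine relaxin; EC50 by Hill fit.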
PTHR1 ag: qHTS for PTHR1 Agonists: Primary Screen | HEK293 GP2 PTHR1 cells, GloSensor cAMP luminescence, 1 h | Potency, µM (highest dose often 115 µM), most hits filed as activators | AID 743266, 2014 | 0.075% of 410,000 active; note: nearly all actives have a fitted effect of over 55% in size
Target sequence (Q03431 whole entry, looked up): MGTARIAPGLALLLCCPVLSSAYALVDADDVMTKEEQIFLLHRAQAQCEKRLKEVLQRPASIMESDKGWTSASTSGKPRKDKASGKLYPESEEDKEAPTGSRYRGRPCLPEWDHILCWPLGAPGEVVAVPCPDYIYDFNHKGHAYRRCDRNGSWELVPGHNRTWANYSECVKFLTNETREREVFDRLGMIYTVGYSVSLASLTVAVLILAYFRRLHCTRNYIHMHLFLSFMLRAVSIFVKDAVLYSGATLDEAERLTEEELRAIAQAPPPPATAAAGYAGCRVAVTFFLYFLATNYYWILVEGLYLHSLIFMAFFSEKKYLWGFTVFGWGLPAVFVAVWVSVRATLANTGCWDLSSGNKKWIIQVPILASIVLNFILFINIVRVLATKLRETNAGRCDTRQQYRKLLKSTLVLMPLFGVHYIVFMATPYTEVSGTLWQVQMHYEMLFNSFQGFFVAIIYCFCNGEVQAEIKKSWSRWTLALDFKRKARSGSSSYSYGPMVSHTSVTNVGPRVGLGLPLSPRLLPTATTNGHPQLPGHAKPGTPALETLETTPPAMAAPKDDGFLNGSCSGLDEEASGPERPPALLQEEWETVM
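HEK-293-derived GP2 cells expressing PTHR1 and a GloSensor cAMP reporter, 3,000/well, plated overnight, given luciferin plus IBMX (each 0.5 mM as added) for 1 h at 37 °C, then compound for 1 h at 37 °C. Luminescence was read after 15 min at room temperature.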
gsp ag: qHTS for Agonist of gsp, the Etiologic Mutation Responsible for Fibrous Dysplasia/McCune-Albright Syndrome: qHTS. 0.13% of 340,000 active. gsp mutant cells, cAMP HTRF, 30 min. Potency, µM (highest dose often 76.9 µM), hits mostly activators; active = well fitted activation curve with a large enough effect; inconclusive = small, poorly fitted or top-dose-only effect, or another doubt; inactive = no such curve, though single readings can be large or run the other way; cell line not stated here;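 note: phosphodiesterase inhibitor Ro 20-1724 added with compounds to block cAMP breakdown; nearly all actives have a fitted effect of over 60% in size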
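Cells stably selected in G418 were plated at 2000/well, grown 16-24 hr, then given compounds in DMSO with the PDE inhibitor […] (300 uM solution added) for 30 min at 37C; cAMP was read by HTRF.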
RXFP1 antagonist: qHTS Assay for Antagonists of the Relaxin Receptor RXFP1 | Relaxin receptor 1 (Homo sapiens), Q9HBX9 | HEK293-RXFP1, relaxin-stimulated cAMP HTRF, 30 min; active compounds read low | activity change, negative = inhibition, % at 57.5 µM | 0.59% of 350,000 active | AID 1259400, 2018;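 active = activity change of -60% or lower, but not beyond a set lower limit; inconclusive = change between -60% and -40%, or beyond the set limit; inactive = change above -40%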
gsp antagonist: qHTS for Antagonists of gsp, the Etiologic Mutation Responsible for Fibrous Dysplasia/McCune-Albright Syndrome: qHTS. gsp-mutant cells, cAMP HTRF, 30 min. Potency, µM (doses to about 76.9 µM), usual class: inhibitors. 0.4% of 340,000 active; calls by dose curve; cell line not stated here;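 note: intracellular cAMP measured with PDE inhibitor Ro 20-1724 present during compound exposure; nearly all actives have a fitted effect of over 65% in size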
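Cells, 2000/well, grown 16–24 h in DMEM 10% FBS with 0.5 mg/ml G418, then compounds plus […] (300 uM addition stock), 30 min at 37C. cAMP read by HTRF (cAMP-d2 and anti-cAMP antibody-K in lysis buffer) after 30 min RT.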
Large screens that a line does not name were inactive; ! = not active in a repeat. Only some compounds are listed: those with a hit (about 1% of all), similar ones and a draw of the others. Unless noted, calls come from the whole dose curve; as a rule, active = well fitted curve in the direction sought with a large enough effect; inconclusive = small, poorly fitted or top-dose-only effect, or another doubt; inactive = no such curve, though single readings can be large; an effect the other way counts as inactive or inconclusive.

COc1cc(/C=N/NC(=O)Cn2cnc3c2c(=O)n(C)c(=O)n3C)cc(OC)c1OC	none
COc1cc(-c2noc(CN3CCN(c4cccc(Cl)c4)CC3)n2)cc(OC)c1OC	none (no result: gsp ag, RXFP1 antagonist, gsp antagonist)
NS(=O)(=O)c1ccc(CCNC(=O)C2CCN(c3ncnc4c3nc3n4CCCCC3)CC2)cc1	RXFP1 ag 16µM, gsp ag inconclusive
Cc1cc(C(=O)Nc2nc3c(s2)CCCC3)cs1	none
CCOC(=O)c1c(-c2ccccc2)csc1NC(=O)c1cc(-c2cccc(Cl)c2)on1	none (no result: gsp ag, gsp antagonist)
Cc1cccc(CS(=O)(=O)c2ncc(Cl)c(C(=O)Nc3nc4ccc(F)cc4s3)n2)c1	none (no result: gsp ag, RXFP1 antagonist, gsp antagonist)
C[N+](C)(C)CCC(=O)N1C/C(=C/c2ccccc2)C(=O)/C(=C\c2ccccc2)C1	none (no result: RXFP1 ag)
C=CCn1c(Sc2ncc([N+](=O)[O-])s2)n[nH]c1=O	RXFP1 antagonist -80
COc1cc(/C=C2\SC(=O)N(CCN)C2=O)ccc1OS(=O)(=O)c1cc(C)ccc1C	RXFP1 antagonist -72
O=C(c1cccc(Cl)c1)N1c2nc(-c3ccco3)nn2C2(CCCCC2)[C@@H]2CCCC[C@@H]21	none (no result: gsp ag, gsp antagonist)
O=C(NC(=S)Nn1cnc2c(cnn2-c2ccccc2)c1=O)c1ccc(Cl)cc1	RXFP1 antagonist -72, gsp antagonist inconclusive
CCN(CC)S(=O)(=O)c1cc([N+](=O)[O-])ccc1NNC(=O)Nc1ccc(F)cc1	gsp antagonist 50µM
CC(=O)N1CCOc2ccc(S(=O)(=O)NCCc3ccc(Cl)cc3)cc21	RXFP1 antagonist -68
COc1ccc2c(c1)oc(=O)c1ccccc12	none
O=C(Nc1ccc(-c2cn3ccsc3n2)cc1)C1COc2ccccc2O1 (centres undefined)	gsp antagonist 40µM
COc1ccc(OCC(=O)Nc2ccc(C(=O)Nc3ccccc3C(=O)O)cc2)cc1	gsp antagonist 40µM
O=C(COC(=O)c1c2ccccc2cc2ccccc12)Nc1ncc(C(F)(F)F)cc1Cl	gsp ag 25µM
CCOc1ccc(N(CC)S(=O)(=O)N2CCCC(C(=O)NCCc3ccccc3OC)C2)cc1 (centres undefined)	none (no result: gsp ag, gsp antagonist)
COc1ccc(-c2cc(=O)c3cc(OC)ccc3[nH]2)cc1	none (no result: gsp ag, RXFP1 antagonist)
CC(Oc1ccccc1)C(=O)N=Nc1c(O)[nH]c2ccc([N+](=O)[O-])cc12 (centres undefined)	RXFP1 antagonist -84
COc1ccc(CN(CCC(c2ccc(F)cc2)C2CCOC(C)(C)C2)C(=O)c2ccco2)cc1 (centres undefined)	gsp antagonist 22µM
O=c1c2cc3c(nc2[nH]c(=S)n1-c1ccccc1)CCCC3	RXFP1 ag inconclusive, gsp ag inconclusive
CCOC(=O)C1=C(C)NC(C)=C(C(=O)OCC)C1C(=O)OCC(=O)N1c2ccccc2CC1C (centres undefined)	gsp antagonist 11µM!
COc1cc(C(C)=O)ccc1OCC(=O)Nc1ccc(S(=O)(=O)N2CCCCC2)cc1	none (no result: RXFP1 ag, gsp antagonist)
O=C(O)c1ccc(NC2=C(Cl)C(=O)c3ccccc3C2=O)cc1	gsp ag inconclusive, gsp antagonist 28.2µM
COc1cc(NC(=O)C(=O)NCCN(C)C)c(OC)cc1Cl	RXFP1 antagonist -69
Cc1ccc(S(=O)(=O)Oc2cccc(/C=N/Nc3ccc(C(=O)O)cc3)c2)cc1	RXFP1 antagonist -62
O=C(NCCCCCCNC(=O)OCc1ccccc1)OCc1ccccc1	none (no result: RXFP1 ag)
CCOc1ccc(NC(=O)C(=O)NCC(c2cccnc2)N2CCc3ccccc32)cc1 (centres undefined)	RXFP1 antagonist -64 (no result: gsp ag, gsp antagonist)
Cc1ccc(S(=O)(=O)NCC(=O)NCc2cc(=O)n(C)c(=O)n2C)cc1C	RXFP1 antagonist -100
CCN(CC)S(=O)(=O)c1ccc(NC(=O)CSc2cccc[n+]2[O-])cc1	none
COc1ccc(Oc2c(O)c3ccccc3n(C)c2=O)cc1	gsp antagonist 32µM
COc1ccc(NC(=O)C2=C(C)Nc3nc(SCc4ccc(C)cc4C)nn3C2c2cccc(OC)c2OC)cc1 (centres undefined)	none (no result: gsp ag, RXFP1 antagonist, gsp antagonist)
O=c1[nH]c(=S)[nH]cc1Oc1ccc(Cl)cc1Cl	RXFP1 ag inconclusive, gsp ag 6.3µM
C/C(=N/NC(N)=S)c1cc2ccc(O)cc2oc1=O	none
COc1ccc(S(=O)(=O)NCCSCc2cccs2)cc1	gsp antagonist 31.6µM
Cc1nc2c(C)cccc2cc1C(=O)N/N=C/c1ccc(O)cc1	none
COc1ccc(Cl)cc1NC(=O)C1CCN(S(=O)(=O)c2ccc3c(c2)CCCN3C(=O)C2CCC2)CC1	none (no result: gsp ag, gsp antagonist)
O=C(NCC(c1cccs1)N1CCOCC1)c1cc(=O)[nH]c2ccccc12 (centres undefined)	RXFP1 antagonist -77
Cc1ccc(CNC(=O)Cn2c3ncccc3c(=O)n2-c2ccc(C)cc2)cc1	none (no result: gsp ag, gsp antagonist)
Cc1cc(-c2ccc(S(=O)(=O)Nc3ccccc3F)s2)on1	none (no result: gsp ag, gsp antagonist)
O=C(Nc1cccc(Cl)c1Cl)c1snnc1-c1ccccc1	none
O=C(N=Nc1c(O)[nH]c2ccc([N+](=O)[O-])cc12)c1ccccc1[N+](=O)[O-]	none
CC(C)CC(=O)NC1(C(F)(F)F)C(=O)Nc2c1c(=O)[nH]c(=O)n2-c1ccccc1 (centres undefined)	none (no result: gsp ag, RXFP1 antagonist, gsp antagonist)
O=C(OCc1ccccc1)N(CCCCN(CCCNCc1ccccc1)C(=O)OCc1ccccc1)CCCNCc1ccccc1	RXFP1 antagonist -94 (no result: RXFP1 ag)
O=C1C=CC(=O)c2c(O)c(N3CCN(CCO)CC3)c(Cl)c(O)c21	RXFP1 antagonist inconclusive, gsp antagonist inconclusive (no result: RXFP1 ag)
COc1cc(/C=N/NC(=O)c2nnn(-c3nonc3N)c2-c2cccs2)ccc1O	gsp antagonist 22.4µM
O=C(CC1C(=O)NCCN1Cc1ccc(-c2ccccc2)cc1)NCC1CC1 (centres undefined)	RXFP1 antagonist -61
CCCc1c(C)c2ccc(O)c(CN3CCN(c4ccc(F)cc4)CC3)c2oc1=O	none (no result: gsp ag, gsp antagonist)
O=C(CCCN1C(=O)/C(=C/c2cccs2)SC1=S)Nc1cccc(O)c1	gsp antagonist 45µM
Cc1nn(Cc2ccc(Cl)c(Cl)c2)c(C)c1NC(=O)c1cc(-c2ccco2)on1	gsp antagonist 32µM
Cc1nn(-c2ccccc2)c(Cl)c1C(=O)N1CCN(c2ncnc3c2cnn3-c2ccccc2)CC1	RXFP1 antagonist inconclusive, gsp antagonist 12.6µM
CCOC(=O)Cc1ccc(NC(=O)N2CC(C)Oc3ccc(Cl)cc32)cc1 (centres undefined)	none (no result: gsp ag, gsp antagonist)
CSc1nsc2nc(=O)c(/C=C3\C=Nc4ccccc43)c(N)n12	gsp antagonist 32µM
COc1ccc(N(Cc2cccs2)C(=O)COc2cccc(C)c2C)cc1	RXFP1 antagonist -72 (no result: gsp ag, gsp antagonist)
